From PubChem BioAssay AID624134 (Broad Institute, 2012) come the findings set out here.

Each structure is given as a SMILES string. The whole screen tested about 1,600 compounds, of which about 1,100 (69%) were called active. So high a share suggests a set chosen from earlier hits. Only a sample is shown. Entries with a potency or affinity are not part of this list. Inconclusive results are not listed. Unmarked numbers belong to inactive results.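 The calls were made as follows: active = signal drop with fitted half-maximal concentration no higher than twice the top valid tested concentration; inconclusive = flat curve with 30 to 70% signal loss, or poor fit; inactive = the rest, including signal rises and flat curves within 30%.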 Non-standard residues stand in square brackets, D forms with d. Residues, ends and D or L forms follow the SMILES beside them. *: point of attachment. Ac5c = NC1(C(=O)O)CCCC1; Cbz = O=C(OCc1ccccc1)*

This assay in a line: HepG2 cell cytotoxicity, dose response, cytotoxicity control for Shn3 inhibitor project, CellTiter-Glo, cherry-picked (AID 624134).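 Also: 0% = median of neutral control wells and -100% = median of positive control wells.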 Particulars: HepG2 viability, CellTiter-Glo ATP luminescence, 48 h; series mostly up to 35 µM; activity change, negative = cytotoxicity: at the top concentration.
For the molecule `CCCCNc1cccc2c1S(=O)(=O)N(CCCC)CC(COCc1ccccc1)O2` (configuration not stated), the “activity change, negative = cytotoxicity” value is -6.62%.
Next, `C=CCn1c(C)cc(C(=O)CN2C(=O)c3ccccc3S2(=O)=O)c1C`: -11.7%.
In the case of `CC(NNC(=S)N1CCN(c2ccccn2)CC1)c1nccc2ccccc12` (configuration not stated) it was -14.5%; in that of `CCOC(=O)C1=C(C)N(CCCC(=O)O)C(=O)NC1c1ccc2ccccc2c1` (configuration not stated), -2.41%.
With `CC1Cc2cc(S(=O)(=O)N3CCC(C(=O)N4CCN(c5ccccc5F)CC4)CC3)ccc2N1C(=O)C1CC1` (configuration not stated), the “activity change, negative = cytotoxicity” value is -1.82%.
As for `CC(=O)N1c2ccc(S(=O)(=O)N3CCC(C(=O)N4CCN(c5ccccc5F)CC4)CC3)cc2CC1C` (configuration not stated), the “activity change, negative = cytotoxicity” value was 4.49%.
In the case of `CC(=O)Oc1ccc(OC(C)=O)c(SCCCCCCl)c1` it was -11.1%.
Next, `CN1/C(=C\C(=O)CN2C(=O)NC3(CCCCCC3)C2=O)C(C)(C)c2ccccc21`: -23%; `Cc1ccc(N2C(=O)c3cccc4c([N+](=O)[O-])ccc(c34)C2=O)c2cccnc12`: -22%.
As to `O=C(N[C@@H]1C/C=C\C[C@H](CC(=O)N(CCO)Cc2ccccc2)C(=O)NC[C@@H](c2ccccc2)OC1=O)OCC1c2ccccc2-c2ccccc21`, the “activity change, negative = cytotoxicity” value is -27%.
In the case of `CN(CC(=O)Nc1cc(S(=O)(=O)N2CCCC2)ccc1Cl)Cc1ccc2c(c1)OCO2`, the “activity change, negative = cytotoxicity” value was -8.05%.
In the case of `Cc1ccc(NC(=O)NCCCN2CCOCC2)cc1` it was 4.85%; in that of `CC12CC(O)C3c4ccc(O)cc4CCC3C1CCC2=O` (configuration not stated), -11.4%; in that of `CCCCCOC(=O)c1[nH]c2c(c1C)C(=O)CC(c1ccco1)C2` (configuration not stated), -17.9%.
In the case of `CCOC(=O)CNC(=O)C1(NC(=O)CNC(=O)OCc2ccccc2)CCCC1` (Cbz-Gly-[Ac5c]-Gly-OEt) it was 1.52%; in that of `CCC(C)[C@H]1CNC(=S)N1CCc1cc(C(F)(F)F)cc(C(F)(F)F)c1` (some centres not stated), -12.5%.
`CC(C)N=C(N)N=C(N)Nc1ccc(Cl)cc1`: the “activity change, negative = cytotoxicity” value was -14.4%.
In the case of `Cc1cc(C)cc(C(=O)NCC(=O)OCC(=O)NCC(F)(F)F)c1` it was -10.9%.
Next, `CSC1SCC2C(=O)N(C)C(C(C)C)C(=O)OCC(NC(=O)c3cnc4ccccc4n3)C(=O)NC(C)C(=O)N(C)C1C(=O)N(C)C(C(C)C)C(=O)OCC(NC(=O)c1cnc3ccccc3n1)C(=O)NC(C)C(=O)N2C` (configuration not stated): -23.9%.
In the case of `O=C1ON=C(c2ccccc2)/C1=C/c1ccc(-c2ccccc2[N+](=O)[O-])o1`, the “activity change, negative = cytotoxicity” value is -7.62%.
Next, `Cc1cc(C(=O)COC(=O)c2ccccc2O)c(C)n1Cc1cccs1`: 0.392%; `CC(Oc1ccc(F)cc1)C(=O)N(CCC1=CCCCC1)c1c(N)n(Cc2ccccc2)c(=O)[nH]c1=O` (configuration not stated): -32.6%; `COc1ccc2c(CC(=O)OCC(=O)N(C)c3c(N)n(Cc4ccccc4)c(=O)[nH]c3=O)coc2c1`: 0.984%.
Next, `Cn1cccc1Cc1nnc(SCC(=O)NCCc2ccccc2)n1-c1ccc(F)cc1`: -2.41%; `CCCOc1ccccc1C1CC(=O)Nc2cc3c(cc21)OCCO3` (configuration not stated): -16.2%; `COc1cc(C#Cc2c(-c3cncn3C)n(C)c3ccc(-c4ccc(OC)nc4)cc23)cc(OC)c1`: -10%.
Take `O=C(c1n[nH]c(=O)c2ccccc12)N1CCN(C2c3ccccc3-c3ccccc32)CC1`: the “activity change, negative = cytotoxicity” value is -7.71%.
In the case of `Cn1cc(CN(CCO)Cc2cccs2)c(-c2cccc(Cl)c2)n1` it was -1.41%; in that of `Cc1noc(C)c1COC(=O)[C@@H](NC(=O)c1ccccc1)C(C)C`, 2.94%.
As for `COc1ccc(CN(C(=O)CSc2nnc(-c3ccc(F)cc3)o2)c2ccc(F)cc2)cc1`, the “activity change, negative = cytotoxicity” value was -3.67%.
Regarding `Fc1ccccc1N1CCN(Cc2nc(-c3ccccc3)no2)CC1`, the “activity change, negative = cytotoxicity” value is -9.95%.
On to `O=C(Nc1cc2c3c(c1)C1CCCC1CN3CC1CCCC21)c1ccc([N+](=O)[O-])cc1` (configuration not stated), for which the “activity change, negative = cytotoxicity” value is -8.21%.
Next, `CCCCC[C@H]1CN(Cc2ccc(OC)cc2)C(=O)[C@@H]1CC(=O)NCc1ccccc1`: -12.3%.
In the case of `CSc1nnc(NC(=O)c2nc(S(=O)(=O)Cc3ccccc3F)ncc2Cl)s1` it was -11%; in that of `Cc1ccc(CS(=O)(=O)c2ncc(Cl)c(C(=O)Nc3nnc(C)s3)n2)cc1`, -16%.
As for `CCn1c(=O)c(C(=O)Nc2nc3ccccc3[nH]2)c(O)c2ccccc21`, the “activity change, negative = cytotoxicity” value was 1.78%.
For `CCOC(=O)Cn1c(S(=O)(=O)Cc2ccccc2Cl)nc(-c2ccccc2)c1-c1ccccc1`, the “activity change, negative = cytotoxicity” value was -12.6%.
Turning to `CCOC(=O)c1cccc(NC2c3ccccc3C(=O)N2Cc2ccco2)c1` (configuration not stated), the “activity change, negative = cytotoxicity” value is -2.92%.
As for `CCOC(=O)c1c(C)[nH]c(C)c1C(=O)CSc1nc2ccccc2c(=O)n1-c1ccc(CC)cc1`, the “activity change, negative = cytotoxicity” value is -19.7%.
For `CCOC(=O)Cn1c(=O)c(-c2cc(Br)ccc2N)nc2ccccc21`, the “activity change, negative = cytotoxicity” value is -8.59%.
In the case of `CSc1nnc(-c2ccco2)n1-c1ccccc1` it was 0.586%; in that of `CCC(C)c1ccc(S(=O)(=O)N2CCN(C(=O)c3ccc(Cl)c(S(=O)(=O)N4CCOCC4)c3)CC2)cc1` (configuration not stated), -13.9%.
Turning to `CCCCCCC#Cc1ccc2c(c1)COc1c3ccccc3nn1-2`, the “activity change, negative = cytotoxicity” value is -0.219%.
In the case of `O=C(O)C1(Nc2ccccc2Cl)CCCC1` it was -3.18%; in that of `Cc1ccn2cc(-c3ccc(O)c(O)c3)nc2c1`, 0.075%; in that of `Cc1ccc(-c2cn3cc(C)ccc3n2)cc1`, -9.81%.
Regarding `COC(=O)C12OCC34C(CC5C(C)=C(O)C(=O)CC5(C)C3C(O)C1O)OC(=O)C(OC(=O)C=C(C)C)C24` (configuration not stated), the “activity change, negative = cytotoxicity” value is 0.417%.
